# Compounds without any hit were thinned out: in the full panel of roughly 83,000, 20% have a hit.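 Testing used 96-well plates and a 48-hour single-concentration exposure. Example: -40 means 40% of the starting cells died.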 Values without a mark were called inactive. Activity calls are given as the source filed them. How the source made its calls: active means growth percent below 10; inactive means the rest.
# Columns and labels:
# Assay in all cases: NCI-60 one-dose screen, 48 h (100 = growth as untreated, 0 = no growth, -100 = all killed)
# 786-0 renal = details: 10 µM unless noted
# DU-145 prostate = details: 10 µM unless noted
# MDA-MB-231 breast = details: 10 µM unless noted
# SF-268 CNS = details: 10 µM unless noted
# SF-539 CNS = details: 10 µM unless noted
# UACC-257 melanoma = details: 10 µM unless noted
# HCT-15 colon = details: 10 µM
# SNB-19 CNS = details: 10 µM unless noted
# PC-3 prostate = details: 10 µM unless noted
# UACC-62 melanoma = details: 10 µM unless noted
# LOX IMVI melanoma = details: 10 µM unless noted
# SK-MEL-28 melanoma = details: 10 µM unless noted
# SN12C renal = details: 10 µM unless noted
# MOLT-4 leukemia = details: 10 µM
# OVCAR-8 ovarian = details: 10 µM unless noted
# OVCAR-3 ovarian = details: 10 µM unless noted
# MDA-MB-435 melanoma = details: 10 µM unless noted
# SW-620 colon = details: 10 µM unless noted
# MCF7 breast = details: 10 µM unless noted
# KM12 colon = details: 10 µM unless noted
SMILES,growth (786-0 renal),growth (DU-145 prostate),growth (MDA-MB-231 breast) [%],growth (SF-268 CNS),growth (SF-539 CNS),growth (UACC-257 melanoma),growth (HCT-15 colon),growth (SNB-19 CNS) [%],growth (PC-3 prostate) [%],growth (UACC-62 melanoma) [%],growth (LOX IMVI melanoma),growth (SK-MEL-28 melanoma),growth (SN12C renal) [%],growth (MOLT-4 leukemia),growth (OVCAR-8 ovarian),growth (OVCAR-3 ovarian),growth (MDA-MB-435 melanoma),growth (SW-620 colon),growth (MCF7 breast),growth (KM12 colon) [%]
COc1ccc(NP2(=O)OCC(C)(N)CO2)cc1 (stereo not given),101%,102%,106,96.2%,100%,97.6%,89.3%,105,84.5,99.9,89.4%,114%,105,82.2%,101%,107%,108%,105%,99.6%,91.8
C/C1=C/C(=O)O[C@@H]2C[C@@H](CC[C@H](C)/C=C\C=C\CC1)O[C@@](OCCc1ccccc1)([C@@H]1CSC(=O)N1)C2,9.36% (active),-2.11% (active),11.8,-42.9% (active),9.84% (active),-3.39% (active),46.3%,21.5,18.3,24.3,4.46% (active),–,39.1,61.4%,46.2%,-48.7% (active),16.7%,59.3%,–,58.2
CCOc1c(Cl)cc(CNC(C)C(O)c2ccccc2)cc1OC (stereo not given),89.1%,57%,59.9,66.8%,82.8%,51.4%,47.1%,91.6,57.2,63.2,57.1%,41.5%,79.8,41.9%,56.5%,67.4%,1.97% (active),43.4%,42.9%,55.3
NC(=O)C(Br)CBr (stereo not given),–,-28.2% (active),14.3,-23.1% (active),39.2%,-83.5% (active),-7.98% (active),80.1,13.9,19.9,3.13% (active),-28% (active),22,-62.1% (active),-24.1% (active),-85.1% (active),-73.3% (active),-59.3% (active),2.57% (active),71.4
CCC(C)(C)O,114%,115%,97.4,99.1%,108%,119%,99.9%,104,100,98.5,108%,108%,98.8,121%,108%,111%,92.3%,99.9%,97.6%,105
CC[C@@]1(C2O[C@@H](C3O[C@@](O)(CC)[C@H](C)C[C@@H]3C)C[C@@H]2C)CC[C@H]([C@]2(C)CCC3(C[C@H](O)[C@@H](C)[C@@H]([C@H](C)[C@@H](OC)[C@H](C)C(=O)O)O3)O2)O1 (stereo not given in full),–,44.9%,–,22.4%,12.6%,20.7%,11.5%,31.1,–,–,–,29.5%,31,30.8%,31%,11%,–,11.3%,–,20.6
O=C(N/N=C/c1ccc([N+](=O)[O-])o1)c1cc([N+](=O)[O-])cc([N+](=O)[O-])c1O,106%,111%,93.5,101%,112%,99.2%,93.3%,100,85.9,88.9,84.5%,113%,96.1,62.8%,89.8%,113%,98.3%,102%,84.6%,99.7
COc1cc(C2CC(=O)Nc3nc(N)[se]c32)c(OC)c2c1OCO2 (stereo not given),105%,103%,96.3,107%,91%,116%,101%,51.9,51.6,99.3,104%,104%,97.3,117%,104%,114%,99%,110%,94.1%,70.3
